{
  "source": "PubChem BioAssay AID720650",
  "about": "(Broad Institute, 2013)",
  "note": "Calls of active or inactive are those of the source. The rule behind the calls is not given here.",
  "data": [
    {"experiment": "Biochemical counterscreen for C difficile toxins, absence of UDPG, inhibitor dose response (AID 720650)", "conditions": "series mostly up to 19.5 µM", "values": [
      {"smiles": "NC(=O)C1(Nc2ccc(-c3ccc(Br)cc3)cc2)CCCC1", "AC50": "inactive"},
      {"smiles": "COC(=O)c1sc2nc(SCc3ccccc3C)n(N)c(=O)c2c1C", "AC50": "inactive"},
      {"smiles": "O=C(C[C@@H]1CC[C@H]2[C@@H](COC[C@@H](O)CN2C(=O)c2ccccn2)O1)NC1CCC1", "AC50": "inactive"},
      {"smiles": "Cc1cc2c(cc1S(=O)(=O)N(C)c1ccccc1)NC(=O)CO2", "AC50": "inactive"},
      {"smiles": "CSc1ccc(/C=N/N2CCN(Cc3ccc(Cl)cc3)CC2)cc1", "AC50": "inactive"},
      {"smiles": "Cc1c(CNC(=O)c2c([N+](=O)[O-])cnn2C)cnn1C", "AC50": "inactive"},
      {"smiles": "O=C(CC(c1ccccc1)c1ccccc1)Nc1ccc(O)cc1", "AC50": "13.4 µM (active)"},
      {"smiles": "COc1cc(/C=C/C(=O)c2ccc([N+](=O)[O-])o2)ccc1O", "AC50": "inactive"},
      {"smiles": "O=C(COC(=O)c1ccc(F)cc1F)c1ccc[nH]1", "AC50": "inactive"},
      {"smiles": "CN1C(=O)c2cc(NC(=O)c3cccc(F)c3)ccc2OC[C@H]2O[C@H](CC(=O)NCC3CCCCC3)CC[C@@H]21", "AC50": "inactive"},
      {"smiles": "COC(=O)C(C(=O)OC)C(CC(=O)c1ccc(Br)cc1)c1ccccc1", "note": "(configuration not stated)", "AC50": "inactive"},
      {"smiles": "O=C1/C(=C/c2cccnc2)SC(=NCc2ccccc2)N1Cc1ccccc1", "AC50": "inactive"},
      {"smiles": "CN1C(=O)c2cc(NC(=O)Nc3ccccc3Cl)ccc2OC[C@H]2O[C@@H](CC(=O)NCCCN3CCOCC3)CC[C@H]21", "AC50": "inactive"},
      {"smiles": "CCOC(=O)c1cc([N+](=O)[O-])sc1N", "AC50": "inactive"},
      {"smiles": "COc1ccc(C(O)(C(C)C)C(CN2CCOCC2)c2ccccc2)cc1", "note": "(configuration not stated)", "AC50": "inactive"},
      {"smiles": "CNC(=S)N/N=C/c1c(C(=O)OC)cnn1-c1ccc(F)cc1F", "AC50": "inactive"},
      {"smiles": "COC1=C/C(=C/c2c(N)n3nc(CC(=O)N4CCOCC4)sc3nc2=O)C=CC1=O", "AC50": "inactive"}
    ]}
  ]
}
